Screens from PubChem.
Sampled rows, rich in hits. Any-hit rate of the full collection: about 2.9%.
SNCA expr inhib: Primary qHTS assay for inhibitors of alpha-synuclein gene (SNCA) expression | HEK-293 SNCA-luciferase knock-in, luminescence, 24 h | actives 0.17% (n = 140,000) | Potency, µM (doses to about 57.2 µM), inactives show top-dose activity change, negative = inhibition, most hits filed as inhibitors;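 note: potency is the fitted concentration of half-maximal effect; plate controls were DMSO cells for no effect and cell-free wells for full effect; nearly all actives have a fitted effect of over 45% in size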
IP6K1 inhibitor: Primary qHTS assay for small molecule inhibitors of Inositol hexaphosphate kinase 1 (IP6K1); Inositol hexakisphosphate kinase 1 (Homo sapiens), Q92551; IP6K1 kinase, ADP-Glo luminescence, 2 h; active compounds read low; activity change, % (series mostly up to about 58 µM); actives 0.81% (n = 140,000); AID 1645851, 2021; in the data active = activity change below about -25%; note: % is set by controls: 0 for no effect and ±100 for the full control effect
Target sequence (Q92551 whole entry, looked up): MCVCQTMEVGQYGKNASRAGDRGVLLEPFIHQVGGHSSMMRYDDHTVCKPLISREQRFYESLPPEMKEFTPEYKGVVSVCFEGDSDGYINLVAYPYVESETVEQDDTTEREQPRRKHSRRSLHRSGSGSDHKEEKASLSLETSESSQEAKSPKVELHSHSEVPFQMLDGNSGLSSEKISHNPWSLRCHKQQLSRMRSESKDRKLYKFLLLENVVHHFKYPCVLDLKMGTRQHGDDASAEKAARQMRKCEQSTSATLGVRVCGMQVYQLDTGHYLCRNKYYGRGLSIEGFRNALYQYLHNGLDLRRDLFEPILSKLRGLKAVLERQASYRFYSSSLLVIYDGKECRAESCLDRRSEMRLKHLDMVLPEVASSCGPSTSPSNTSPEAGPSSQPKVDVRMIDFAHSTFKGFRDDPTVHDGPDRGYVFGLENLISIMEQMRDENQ
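ADP-Glo luminescence measures ADP made by human IP6K1 during a 2 h RT reaction with ATP/IP6 (mix at 1.3 mM/130 uM); top library doses 57.5 and 19.1 uM final.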
HEK293 viab: GF-AFC viability counterscreen for inhibitors of alpha-synuclein gene (SNCA) expression; HEK-293-SNCA-luc viability, GF-AFC fluorescence, 24 h; Potency, µM (highest dose often 57.1 µM), for the others: at the top dose activity change, negative = cytotoxicity, usual class: cytotoxic; actives 0.12% (n = 150,000);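 note: potency is the fitted concentration of half-maximal effect; 0% = DMSO-treated cells and -100% = medium-only wells without cells; nearly all actives have a fitted effect of over 30% in size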
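Cytotoxicity counterscreen: after 24 h compound treatment of genome-edited SNCA-luciferase HEK-293 cells, live-cell protease substrate GF-AFC read by fluorescence after 30 min; activity scaled between DMSO (0%) and medium-only (-100%), curves Hill-fitted.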
KDM5B inhibitor: Primary screen for KDM5B Histone Demethylases FDH-coupled qHTS; Lysine-specific demethylase 5B (Homo sapiens), Q9UGL1; KDM5B demethylase, FDH-coupled NADH fluorescence (FDH is formaldehyde dehydrogenase); Potency, µM (top dose mostly 57.7 µM), actives largely listed as inhibitors; actives 2.6% (n = 220,000); note: potency is the fitted concentration of half-maximal effect; 0% is about no effect; nearly all actives have a fitted effect of over 70% in size
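Here, H3K4me3 peptide (12.5 µM in substrate mix) is demethylated by KDM5BΔAP, 200 nM final, after 10 min compound exposure. Formaldehyde product is coupled through FDH (0.25 U/mL in mix) to NADH fluorescence; 30-min ΔRFU feeds dose-response curves.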
Active calls of the source: *; i = inactive; ? = inconclusive; . = no result given; [ ] = dose if it differs, or a comment. Unless noted, calls come from the whole dose curve; as a rule, active = well fitted curve in the direction sought with a large enough effect; inconclusive = small, poorly fitted or top-dose-only effect, or another doubt; inactive = no such curve, though single readings can be large; an effect the other way counts as inactive or inconclusive.

SMILES	SNCA expr inhib	IP6K1 inhibitor	HEK293 viab	KDM5B inhibitor
COCc1ccc(C(=O)N[C@@H]2CCOC[C@H]2OCc2ccccc2)s1	-3%	-9	-3%	i
COC(=O)[C@@H]1Cc2nc[nH]c2CN1Cc1ccc(NC(C)=O)cc1	-10%[87.6 µM]	12	-3%[87.6 µM]	?
CCOc1cccc(/C=C/C(=O)c2ccc(Br)cc2)c1OC	.	.	.	i
CN(Cc1nccs1)c1ccc(-c2nc(-c3ccccc3F)no2)cn1	24%	-2	-3%	22µM*
O=C(NC1CCN(c2cc(-c3cccs3)[nH]n2)C1)c1ccccc1Cl (centres undefined)	?	-11	?	14µM*
CCN(CC)S(=O)(=O)c1ccc(N/N=C/c2cccs2)c([N+](=O)[O-])c1	.	.	.	i
CC(C)NC(=O)c1ccc2nc(-c3ccncc3)oc2c1	55%[87.6 µM]	-8	-3%[87.6 µM]	.
O=C1CC(c2ccccc2)N(Cc2ccccn2)CCCCCN1 (centres undefined)	7%	7	?	i
CCC(=O)Nc1ccc(C)cc1-c1nc2ccccc2n(CC(=O)c2ccc(C)cc2)c1=O	28µM*	24	17%	i
NC(=O)C1CCN(c2cc(-c3noc([C@@H]4CCCN4Cc4ccccc4F)n3)ccn2)CC1	-18%	9	-9%	?
CCSc1ncc(Cl)c(C(=O)Nc2nnc(CC)s2)n1	3%	1	-2%	i
O=C(Cn1nc(-c2ccc(F)cc2)ccc1=O)NC1CCCc2c1[nH]c1ccccc21 (centres undefined)	-21%	-17	6%	14µM*
CCC(C(=O)NCc1nnc2ccc(-c3ccc(OC)cc3)nn12)c1ccccc1 (centres undefined)	15%	10	1%	25µM*
CCNc1ncnc2c1CN(C1CCNCC1)C(=O)CN2C	-18%	-2	10%	56µM*
O=C(Nc1ccc(F)cc1)c1ccn2cncc2c1	18%[87.6 µM]	3	-12%[87.6 µM]	35µM*
Cc1ccc(CC(=O)NCc2nnc3cc(-c4nc(C5CC5)no4)ccn23)cc1	-10%	-8	5%	28µM*
COc1ccc(-c2onc(C)c2C(=O)NCCCCc2ccccc2)cc1	-10%	14	-12%	i
Cc1cn2nc(C(=O)NCCc3cccs3)cc2c(N2CCSCC2)n1	5%	7	2%	14µM*
CC(=O)N1CCN(c2cc(-c3noc([C@@H]4CCCN4Cc4ccc(CO)o4)n3)ccn2)CC1	-10%	12	-4%	28µM*
CCc1noc(-c2cccn3c(CNC(=O)c4ccccc4)nnc23)n1	-4%	16	-11%	28µM*
CCNC(=O)[C@@H]1CCCN1[C@@H](C(=O)NC)c1ccc(OC)cc1	2%[87.6 µM]	16	6%[87.6 µM]	i
Cc1ccccc1-c1nc(N2CCOCC2)cc2c1CN(Cc1cnn(C)c1)C2=O	-9%[87.6 µM]	3	-10%[87.6 µM]	40µM*
Cc1cc(C(=O)N2CCN(c3ccccc3)CC2)c2ccccc2n1	.	.	.	i
NC(=O)COc1ncnc2c(Cl)cc(Cl)cc12	.	.	.	i
COc1ccc(CN2Cc3[nH]cnc3C[C@H]2C(=O)NC2CCCCC2)c2ccccc12	-1%[87.6 µM]	15	-27%[87.6 µM]	35µM*
SMILES	SNCA expr inhib	IP6K1 inhibitor	HEK293 viab	KDM5B inhibitor
CC(NC(=O)C1CCCO1)C(=O)N1CCN(c2ccccn2)CC1 (centres undefined)	-16%	25	8%	25µM*
COc1cccc(CC(=O)N2CC(CNc3ccccc3)C3(C2)CN(c2ccccc2)C3)c1 (centres undefined)	-23%	10	-19%	18µM*
Cc1cccc2nnc(N3CCN(C(=O)CCc4ccccc4)CC3)n12	17%	8	-4%	25µM*
COc1ccccc1N1CCCc2ncc(C(=O)NCCc3c[nH]c4ccccc34)cc21	?	21	?	28µM*
COCCNc1nc2c(S(=O)(=O)c3ccc(C(C)C)cc3)nnn2c2ccccc12	-2%	15	10%	?
CC(=O)Nc1ccc(C(C)=O)cc1OCc1cccc(C)c1	.	.	.	i
Cc1c(-c2ccccc2F)[nH]c2ccc(CNC(=O)CCC3=NNC(=O)CC3)cc12	25%	-15	3%	?
Cc1ccc(B(O)O)c2cccnc12	.	.	.	i
C=CCC1(Nc2c(C)cccc2CC)CCCCC1	.	.	.	i
O=C(Cc1c[nH]c2ccccc12)N1CCC(c2nc(CCOCC3CCCC3)no2)C1 (centres undefined)	20µM*	13	-9%[12.5 µM]	i
Cc1ccc(CNC(=O)C2CCN(c3cc(C(F)(F)F)ncn3)CC2)cc1	-10%	16	-10%	i
C/C=C/Cn1c(SCC(=O)OCC)nc2c1c(=O)[nH]c(=O)n2C	.	.	.	i
COc1ccc(-c2ccc3ncn(Cc4ccccn4)c(=O)c3n2)cc1F	6%[87.6 µM]	5	-12%[87.6 µM]	35µM*
Cc1c(-c2ccccc2)[nH]c2c(CNC(=O)C3=NN(C)C(=O)CC3)cc(Cl)cc12	20%	-10	-23%	i
O=C(Cc1cccs1)N1CCCn2cc(-c3ccccc3F)nc21	-16%	3	-3%	?
Cn1c(=O)c2c(nc(N3CCC(C(N)=O)CC3)n2CCCc2ccccc2)n(C)c1=O	.	.	.	i
O=C(N[C@H]1CO[C@H]2[C@@H]1OC[C@@H]2Nc1nccc(-c2cccs2)n1)C1CCCCC1	?	-4	-26%[87.6 µM]	35µM*
CC(C)CCOc1ccc(CN)cc1	.	.	.	i
O=C(Cn1nc(-c2ccco2)ccc1=O)NC1CCCc2c1[nH]c1ccccc21 (centres undefined)	-11%	-7	-8%	?
CCc1ccc(CNC(=O)c2cnc(C)cn2)s1	.	.	.	i
O=C(NCC1Cn2cccc2CN1Cc1ccccc1)c1cncc(Br)c1 (centres undefined)	32%	-10	2%	28µM*
O=C(Cc1ccc2c(c1)OCO2)N1CCNc2cnc(Nc3cccc(F)c3)nc2C1	-23%[87.6 µM]	-23	-16%[87.6 µM]	32µM*
CC(=O)N1Cc2ccccc2CC2(CCCN(CC3CCNC3)C2)C1 (centres undefined)	-11%	1	0%	25µM*
CCCNC(=O)CCC1CCN(c2cc(NCCC)ncn2)CC1	3.2µM*	18	-1%	i
O=C1N(Cc2ccccc2F)CCOC12CCN(Cc1ccccc1F)CC2	-22%[87.6 µM]	-5	3%[87.6 µM]	16µM*
Cc1cccc(-c2nc3cnccn3c2NCCC(=O)NCc2ccc3c(c2)OCO3)c1	4%	7	?	28µM*
CC(C)N1CC[C@@H]2[C@H]1C(=O)NC[C@H](CCC(=O)N1CCN(c3ccccn3)CC1)N2C	-12%[87.6 µM]	-11	-1%[87.6 µM]	32µM*
